Data on seven molecules can be found in ChEMBL document CHEMBL1961873, “Compounds: GSK PKIS; Assays: Nanosyn kinase panel” (2012).

Assay [1] concerns the target T1, Muscle, skeletal receptor tyrosine-protein kinase (Homo sapiens) (UniProt O15146).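 Also: reported value is the mean percent inhibition of MuSK kinase.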
T1 sequence (whole entry): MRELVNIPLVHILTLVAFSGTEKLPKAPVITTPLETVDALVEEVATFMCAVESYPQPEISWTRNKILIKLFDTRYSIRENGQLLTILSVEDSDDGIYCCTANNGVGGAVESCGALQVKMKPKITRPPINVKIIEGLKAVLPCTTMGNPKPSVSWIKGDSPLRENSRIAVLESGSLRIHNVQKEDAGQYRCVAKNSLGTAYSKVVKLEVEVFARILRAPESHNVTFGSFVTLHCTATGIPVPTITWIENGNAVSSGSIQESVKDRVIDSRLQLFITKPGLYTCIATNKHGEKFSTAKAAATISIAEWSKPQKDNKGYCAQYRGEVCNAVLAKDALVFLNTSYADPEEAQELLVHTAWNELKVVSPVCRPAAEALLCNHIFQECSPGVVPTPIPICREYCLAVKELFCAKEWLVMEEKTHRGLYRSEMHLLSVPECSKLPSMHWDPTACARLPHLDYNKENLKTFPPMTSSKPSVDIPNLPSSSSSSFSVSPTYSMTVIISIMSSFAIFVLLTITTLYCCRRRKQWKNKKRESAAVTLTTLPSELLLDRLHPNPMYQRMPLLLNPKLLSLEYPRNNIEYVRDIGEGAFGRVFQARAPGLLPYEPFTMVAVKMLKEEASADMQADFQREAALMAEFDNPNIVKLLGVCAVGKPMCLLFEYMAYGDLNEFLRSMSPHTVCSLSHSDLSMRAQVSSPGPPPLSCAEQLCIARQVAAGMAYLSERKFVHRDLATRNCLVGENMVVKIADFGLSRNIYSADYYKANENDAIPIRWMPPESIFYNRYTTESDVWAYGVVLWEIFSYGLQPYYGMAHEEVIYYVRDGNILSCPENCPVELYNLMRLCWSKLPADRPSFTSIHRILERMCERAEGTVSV
As to conditions: at 1 µM.

In assay [2] the target is Platelet-derived growth factor receptor alpha (Homo sapiens) (UniProt P16234). As to conditions: at 0.1 µM.
For assay [3] the target is unchanged. As to conditions: at 1 µM.
The subject of assay [4] is Platelet-derived growth factor receptor alpha (Homo sapiens), P16234 [D842V]. Particulars: at 0.1 µM.
Assay [5] shares this test system. As to conditions: at 1 µM.
Assay [6] has as its system Platelet-derived growth factor receptor alpha (Homo sapiens), P16234 [T674I]. Particulars: at 0.1 µM.
Assay [7] has the same test system. Particulars: at 1 µM.
The subject of assay [8] is Platelet-derived growth factor receptor alpha (Homo sapiens), P16234 [V561D]. Particulars: at 0.1 µM.
The test system is the same in assay [9]. As to conditions: at 1 µM.
Assay [10] addresses Platelet-derived growth factor receptor beta (Homo sapiens) (UniProt P09619). Particulars: at 0.1 µM.
Assay [11] shares this target. As to conditions: at 1 µM.
The target of assay [12] is Tyrosine-protein kinase FRK (Homo sapiens) (UniProt P42685). Particulars: at 0.1 µM.
Assay [13] shares this target. As to conditions: at 1 µM.
Assay [14] concerns the target Protein-tyrosine kinase 2-beta (Homo sapiens) (UniProt Q14289). As to conditions: at 0.1 µM.
For assay [15] the target is unchanged. Particulars: at 1 µM.
In assay [16] the target is Proto-oncogene tyrosine-protein kinase receptor Ret (Homo sapiens) (UniProt P07949). Particulars: at 0.1 µM.
The target is the same in assay [17]. Particulars: at 1 µM.
Assay [18] deals with Proto-oncogene tyrosine-protein kinase receptor Ret (Homo sapiens), P07949 [V804L]. As to conditions: at 0.1 µM.
For assay [19] the test system is unchanged. Particulars: at 1 µM.
The subject of assay [20] is Proto-oncogene tyrosine-protein kinase receptor Ret (Homo sapiens), P07949 [Y791F]. As to conditions: at 0.1 µM.

Chain of Protein-tyrosine kinase 2-beta (Homo sapiens) (Q14289 whole entry, looked up): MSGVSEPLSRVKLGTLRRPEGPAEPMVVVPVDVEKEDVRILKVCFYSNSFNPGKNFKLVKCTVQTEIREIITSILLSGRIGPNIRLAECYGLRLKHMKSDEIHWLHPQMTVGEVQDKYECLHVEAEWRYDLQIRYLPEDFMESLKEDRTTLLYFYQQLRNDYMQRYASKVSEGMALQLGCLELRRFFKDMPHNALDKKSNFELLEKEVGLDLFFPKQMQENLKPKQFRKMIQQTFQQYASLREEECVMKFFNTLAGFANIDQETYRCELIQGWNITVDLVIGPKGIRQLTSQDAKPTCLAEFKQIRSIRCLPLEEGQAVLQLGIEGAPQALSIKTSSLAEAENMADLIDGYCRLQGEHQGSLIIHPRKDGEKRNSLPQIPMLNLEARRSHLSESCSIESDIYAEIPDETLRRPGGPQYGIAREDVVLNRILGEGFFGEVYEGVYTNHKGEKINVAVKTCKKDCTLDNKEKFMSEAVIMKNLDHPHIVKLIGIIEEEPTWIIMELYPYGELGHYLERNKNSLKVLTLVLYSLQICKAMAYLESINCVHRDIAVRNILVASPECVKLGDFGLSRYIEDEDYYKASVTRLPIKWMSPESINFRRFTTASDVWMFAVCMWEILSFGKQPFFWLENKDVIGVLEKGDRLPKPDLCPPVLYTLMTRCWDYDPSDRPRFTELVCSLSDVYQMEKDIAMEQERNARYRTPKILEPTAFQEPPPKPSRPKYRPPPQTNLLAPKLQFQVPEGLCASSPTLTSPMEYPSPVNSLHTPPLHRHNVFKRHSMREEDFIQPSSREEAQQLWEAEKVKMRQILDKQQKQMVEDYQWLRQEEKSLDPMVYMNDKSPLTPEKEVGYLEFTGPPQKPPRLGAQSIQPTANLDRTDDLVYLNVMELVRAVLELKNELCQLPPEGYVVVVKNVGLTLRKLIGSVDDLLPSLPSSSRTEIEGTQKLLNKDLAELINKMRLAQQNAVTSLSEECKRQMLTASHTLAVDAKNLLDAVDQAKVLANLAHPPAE
Chain of Proto-oncogene tyrosine-protein kinase receptor Ret (Homo sapiens) (P07949 whole entry): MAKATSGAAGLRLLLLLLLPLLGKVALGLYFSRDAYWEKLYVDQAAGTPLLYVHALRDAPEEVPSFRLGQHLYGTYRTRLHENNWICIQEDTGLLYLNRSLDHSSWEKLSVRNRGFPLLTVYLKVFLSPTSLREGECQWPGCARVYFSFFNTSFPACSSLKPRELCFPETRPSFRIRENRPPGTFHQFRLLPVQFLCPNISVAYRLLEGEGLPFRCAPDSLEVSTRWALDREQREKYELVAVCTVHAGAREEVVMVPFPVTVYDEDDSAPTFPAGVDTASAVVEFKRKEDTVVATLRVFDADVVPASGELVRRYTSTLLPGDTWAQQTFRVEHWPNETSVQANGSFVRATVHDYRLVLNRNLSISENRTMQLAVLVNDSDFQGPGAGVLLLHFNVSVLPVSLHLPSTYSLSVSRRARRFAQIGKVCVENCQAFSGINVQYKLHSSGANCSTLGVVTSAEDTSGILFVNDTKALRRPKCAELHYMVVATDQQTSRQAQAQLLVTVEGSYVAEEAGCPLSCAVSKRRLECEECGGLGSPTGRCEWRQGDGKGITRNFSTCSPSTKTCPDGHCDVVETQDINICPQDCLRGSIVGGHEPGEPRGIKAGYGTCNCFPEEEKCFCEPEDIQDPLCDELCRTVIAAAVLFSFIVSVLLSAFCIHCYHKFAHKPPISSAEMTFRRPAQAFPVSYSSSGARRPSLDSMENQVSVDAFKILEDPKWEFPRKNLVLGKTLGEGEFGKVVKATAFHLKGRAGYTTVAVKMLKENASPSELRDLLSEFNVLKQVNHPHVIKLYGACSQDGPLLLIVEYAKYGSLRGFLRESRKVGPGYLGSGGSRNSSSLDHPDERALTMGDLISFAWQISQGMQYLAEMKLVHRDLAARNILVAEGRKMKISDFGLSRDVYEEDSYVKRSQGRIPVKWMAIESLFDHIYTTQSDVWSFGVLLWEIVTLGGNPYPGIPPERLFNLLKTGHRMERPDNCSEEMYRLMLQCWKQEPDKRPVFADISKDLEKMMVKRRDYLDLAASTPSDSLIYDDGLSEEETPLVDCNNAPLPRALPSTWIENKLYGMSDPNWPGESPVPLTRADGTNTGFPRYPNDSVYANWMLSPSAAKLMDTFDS
Chain of Proto-oncogene tyrosine-protein kinase receptor Ret (Homo sapiens), P07949 [V804L] (P07949 whole entry V804L): as the sequence (P07949 whole entry) above, with V804L counted along it
Chain of Proto-oncogene tyrosine-protein kinase receptor Ret (Homo sapiens), P07949 [Y791F] (P07949 whole entry Y791F): as the sequence (P07949 whole entry) above, with Y791F counted along it
Chain of Tyrosine-protein kinase FRK (Homo sapiens) (P42685 whole entry): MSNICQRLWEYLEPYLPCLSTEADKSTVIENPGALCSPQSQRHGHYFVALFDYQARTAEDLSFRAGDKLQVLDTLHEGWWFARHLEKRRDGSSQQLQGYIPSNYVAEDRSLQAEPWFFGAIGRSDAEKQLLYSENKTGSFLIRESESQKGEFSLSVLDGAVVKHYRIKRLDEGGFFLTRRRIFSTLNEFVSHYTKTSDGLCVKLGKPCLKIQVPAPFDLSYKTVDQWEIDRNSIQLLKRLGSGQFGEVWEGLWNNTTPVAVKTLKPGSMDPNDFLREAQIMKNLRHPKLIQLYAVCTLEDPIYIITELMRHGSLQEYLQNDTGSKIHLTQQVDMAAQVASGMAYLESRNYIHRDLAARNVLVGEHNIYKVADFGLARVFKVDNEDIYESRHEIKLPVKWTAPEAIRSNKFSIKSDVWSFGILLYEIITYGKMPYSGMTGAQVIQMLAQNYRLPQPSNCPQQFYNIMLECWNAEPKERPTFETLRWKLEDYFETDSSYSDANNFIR

For the molecule `CN1CCC(n2cnc(-c3ccc(F)cc3)c2-c2ccnc(NCCO)n2)CC1`, the inhibition was 3.41% in [1]; 13.6% in [2]; 14.4% in assay [3]; 5.63% in assay [4]; 8.15% in assay [5]; 7.46% in assay [6]. Besides, the inhibition in [7] was 9.01%; in assay [8] it was 7.95%; in [9], 3.97%; in assay [10] it was 8.62%; in [11] it was 20.7%; in [12], 0.17%. Further, the inhibition in assay [13] stood at 1.02%; in assay [14], 6.77%; in [15] it was 18%; in [16], 1.17%; in assay [17] it was 1.73%; in [18], 4.71%. The inhibition in assay [19] turned out to be 10.8%; in assay [20] it was 5.21%.
With `c1cnn2ncc(-c3ccnc(NCCCN4CCOCC4)n3)c2c1`, the inhibition in assay [1] is 0.6%; in assay [2] it was 5.5%; in assay [3] it was 6.66%; in assay [4], 0.88%; in [5] it was 3.59%; in assay [6], 3.47%. The inhibition in assay [7] turned out to be 5.82%; in [8], 3.16%; in assay [9] it was 2.82%; in assay [10], 0.52%; in assay [11], 4.61%; in assay [12], 0.16%. The inhibition in assay [13] was determined as 0.39%; in [14], 9.94%; in assay [15], 6.44%; in assay [16] it was 4.78%; in assay [17] it was 0.87%; in assay [18], 2.98%. Moreover, the inhibition stood at 2.2% in [19] and 6.04% in assay [20].
Consider `Fc1cccc(COc2ccc(Nc3ncncc3C#Cc3ccccc3)cc2Cl)c1`, for which the inhibition in [1] turned out to be 3.28%; in [2], 13%; in assay [3], 12.4%; in assay [4], 5.22%; in assay [5], 4.74%; in [6], 8.12%. The inhibition in assay [7] came to 9.74%; in assay [8] it was 8.16%; in [9], 5.45%; in [10], 6.95%; in assay [11] it was 8.55%; in assay [12], 1.23%. Further, the inhibition was 1.62% in assay [13]; 13.9% in assay [14]; 15.1% in assay [15]; -0.25% in assay [16]; 5.48% in assay [17]; 5.31% in assay [18]. For the same molecule, the values for the inhibition in assay [19] and in [20] were 11.9% and 5.33%, respectively.
As for `Cn1c(-c2nonc2N)nc2cnccc21`, the inhibition is 5.28% in assay [1]; 2.63% in assay [2]; 7.48% in [3]; 2.81% in [4]; 4.99% in assay [5]; 4.72% in assay [6]. The inhibition amounted to 6.95% in assay [7]; 1.45% in assay [8]; 3.93% in [9]; 1.55% in assay [10]; 6.81% in assay [11]; 0.98% in assay [12]. For the same molecule, the inhibition in assay [13] amounted to 1.06%; in assay [14] it was 8.49%; in assay [15] it was 4.49%; in assay [16], 2.99%; in assay [17], 4.58%; in [18] it was 2.88%. Besides, the inhibition was found to be 1.31% in assay [19] and 3.98% in assay [20].
`Cc1ccc(-c2cc3c(NC(=O)C4CC4)ncnc3o2)cc1`: the inhibition in assay [1] came to 7.78%; in [2], 13.9%; in assay [3] it was 38.1%; in assay [4], 7.31%; in [5], 29.8%; in assay [6], 6.86%. Moreover, the inhibition was 32.7% in assay [7]; 8.94% in [8]; 31.9% in assay [9]; 8.16% in [10]; 24.5% in assay [11]; 2.14% in assay [12]. For the same molecule, the inhibition in assay [13] worked out at 0.91%; in assay [14], 9.96%; in [15], 10.2%; in [16] it was 8.44%; in [17], 27.6%; in assay [18] it was 6.9%. Moreover, the inhibition in assay [19] was 13.6%; in assay [20] it was 8.23%.
Regarding `CC1=C(C(=O)Nc2ccc3[nH]ncc3c2)C(c2ccc(F)cc2)N=C(c2ccc(C(F)(F)F)nc2)N1` (stereo not given), the inhibition in assay [1] was 5.28%; in assay [2], 6.34%; in [3], 8.66%; in assay [4] it was 2.97%; in assay [5], 3.35%; in assay [6], 3.34%. Further, the inhibition was 4.17% in assay [7]; 3.03% in assay [8]; 3.17% in assay [9]; 1.04% in [10]; 5.78% in assay [11]; -0.24% in [12]. Moreover, the inhibition in assay [13] was determined as 1.73%; in assay [14], 6.19%; in [15], 8.2%; in assay [16], 7.82%; in assay [17], 38.6%; in assay [18] it was 5.19%. Further, the inhibition in assay [19] came to 26.6%; in assay [20], 9.49%.
Turning to `Cc1cc(O)cc(C)c1/C=C/c1cncc(C(N)=O)c1`, the inhibition in [1] was 3.91%; in assay [2], 13%; in assay [3], 39.4%; in assay [4], 3.88%; in assay [5], 16.3%; in assay [6], 4.15%. Further, the inhibition in [7] was 4.33%; in [8], 21%; in assay [9] it was 55.5%; in assay [10] it was 9.04%; in assay [11], 42%; in [12] it was 2.65%. Further, the inhibition in [13] was determined as 14.2%; in [14] it was 8.94%; in assay [15], 8.75%; in assay [16] it was 3.99%; in assay [17], 8.88%; in assay [18], 0.84%. The inhibition was 4.4% in [19] and 3.94% in [20].

What is called inhibition is the drop in the measured response relative to a control, in per cent.
